This is an account of results in PubChem BioAssay (EPA / NIEHS).

Values joined by “and” are separate entries in the source; they are usually repeats but may differ in a detail not shown here. Equal values may be shown once. Results filed as inconclusive are left out. Some compounds were tested as several samples or in several runs, with calls that do not always agree. Active and inactive are the calls of the source. How the source made its calls: active means hit-call score of the fitted dose curve at least 0.9, where 1 is the maximum; inconclusive means response in the unintended direction; inactive means score below 0.9.

Test [1] concerns the target D(1A) dopamine receptor (Homo sapiens) (UniProt P21728). The test can be described thus: NVS_GPCR_hDRD1: NovaScreen (NVS) G Protein-Coupled Receptor Assay for human Dopamine Receptor D1 (DRD1) (AID 2283269). The procedure, abridged: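 Cell-free radioligand binding to human DRD1 from HEK293 membranes, read 1 h after dosing by filter-based scintillation counting. Loss of signal versus DMSO baseline marks displacement. Primary screen at 25 uM single concentration in duplicate; actives followed up in concentration series.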

The target in test [2] is human Serotonin, 5-Hydroxytryptamine Receptor 5A (5HT5A), HTR5A (gene 3361) (UniProt P47898). The test can be described thus: NVS_GPCR_h5HT5A: NovaScreen (NVS) G Protein-Coupled Receptor Assay for human Serotonin, 5-Hydroxytryptamine Receptor 5A (5HT5A) (AID 2283251). In a few lines:
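Membranes from HEK293 cells, radioligand binding read by filtration and scintillation after 1 h. Single-concentration duplicate testing at 25 uM, then concentration-response for actives; positive-direction fitting relative to DMSO.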

The target of test [3] is human Adenosine A1 Receptor (AdoRA1), ADORA1 (gene 134) (UniProt P30542). The test can be described thus: NVS_GPCR_hAdoRA1: NovaScreen (NVS) G Protein-Coupled Receptor Assay for human Adenosine A1 Receptor (AdoRA1) (AID 2283254). The procedure, abridged: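 Membranes from human cortical tissue were incubated with radioligand and test chemical for 1 hour, then filtered and counted. Activity was taken as signal loss relative to DMSO, screened at 25 uM in duplicate before concentration-response follow-up.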

Test [4] addresses human Adenosine A2a Receptor (AdoRA2a), ADORA2A (gene 135) (UniProt P29274). Briefly: NVS_GPCR_hAdoRA2a: NovaScreen (NVS) G Protein-Coupled Receptor Assay for human Adenosine A2a Receptor (AdoRA2a) (AID 2283256). In a few lines:
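Compounds screened in duplicate at 25 uM, with actives followed up in concentration series, for displacement of a radioligand from HEK293-derived receptor protein. Bound counts read by filter scintillation at 1.5 hours, DMSO as baseline.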

Test [5] concerns the target human Adrenergic, Alpha 2A Receptor (Adra2A), ADRA2A (gene 150) (UniProt P08913). Briefly: NVS_GPCR_hAdra2A: NovaScreen (NVS) G Protein-Coupled Receptor Assay for human Adrenergic, Alpha 2A Receptor (Adra2A) (AID 2283257). In a few lines:
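Displacement of a specific radioligand from HT29 membrane protein was counted by filter scintillation after 1 h. Compounds were screened in duplicate at 25 uM, and actives were retested in concentration series. Fitting was positive-direction against DMSO.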

For test [6], the target named is human Serotonin, 5-Hydroxytryptamine Receptor 7 (5HT7), HTR7 (gene 3363) (UniProt P34969). The test can be described thus: NVS_GPCR_h5HT7: NovaScreen (NVS) G Protein-Coupled Receptor Assay for human Serotonin, 5-Hydroxytryptamine Receptor 7 (5HT7) (AID 2283255).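 Further: hits reduce specific radioligand binding relative to DMSO.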 The procedure, abridged: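 Filter-bound radioactivity counted after 1 h, with loss of specific radioligand binding fitted against DMSO. Membrane protein came from CHO cells expressing human 5HT7. Chemicals were tested first at 25 uM in duplicate, then in concentration series if active.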

Test [7] addresses human Adrenergic, Alpha 2c Receptor (Adra2C), ADRA2C (gene 152) (UniProt P18825). The test can be described thus: NVS_GPCR_hAdra2C: NovaScreen (NVS) G Protein-Coupled Receptor Assay for human Adrenergic, Alpha 2c Receptor (Adra2C) (AID 2283259). The procedure, abridged: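 Screened first in duplicate at 25 uM, with actives then run as concentration series. Membranes from Sf9 cells were exposed for 1 h, and displacement of radioligand was counted after filtration, using DMSO as baseline.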

Test [8] addresses human Adrenergic, Beta 3 Receptor (Adrb3), ADRB3 (gene 155) (UniProt P13945). Briefly: NVS_GPCR_hAdrb3: NovaScreen (NVS) G Protein-Coupled Receptor Assay for human Adrenergic, Beta 3 Receptor (Adrb3) (AID 2283262). The procedure, abridged:
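A cell-free filter binding assay read by scintillation counting, with displacement of a specific radioligand measured after 1 hour. The receptor source was SK-N-MC extracts (cells pretreated with isoproterenol and 8-bromo-cAMP). Compounds were first tested at 25 uM in duplicate and then in concentration series.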

For test [9], the target named is human Adrenergic, Beta 1 Receptor (Adrb1), ADRB1 (gene 153) (UniProt P08588). Briefly: NVS_GPCR_hAdrb1: NovaScreen (NVS) G Protein-Coupled Receptor Assay for human Adrenergic, Beta 1 Receptor (Adrb1) (AID 2283258). In a few lines: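 Membranes/protein extracted from human neuroepithelioma cells, radioligand competition binding read by filtration and scintillation 2 h post-dose. Single 25 uM duplicate screen, then concentration-response follow-up; DMSO as negative control.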

In test [10] the target is Type-1 angiotensin II receptor (Homo sapiens) (UniProt P30556). The test can be described thus: NVS_GPCR_hAT1: NovaScreen (NVS) G Protein-Coupled Receptor Assay for human Angiotensin II receptor type 1 (AT1) (AID 2283263). The procedure, abridged: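 Hits from a 25 uM duplicate screen (threshold e.g. 30% inhibition) were run in concentration-response with 50 uM top concentration. Displacement of specific radioligand from KAN-TS membrane preparations measured after 3 h by filter scintillation, DMSO as baseline.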

The target of test [11] is Beta-2 adrenergic receptor (Homo sapiens) (UniProt P07550). The test can be described thus: NVS_GPCR_hAdrb2: NovaScreen (NVS) G Protein-Coupled Receptor Assay for human Adrenergic, Beta 2 Receptor (Adrb2) (AID 2283261). The procedure, abridged: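 Compounds screened in duplicate at 25 uM, then actives in concentration series. Human beta-2 receptor from CHO material, cell-free; radioligand displacement after 1 h measured by filtration and scintillation against DMSO baseline.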

The target of test [12] is human Dopamine Receptor D2 (DRD2), DRD2 (gene 1813) (UniProt P14416). The test can be described thus: NVS_GPCR_hDRD2s: NovaScreen (NVS) G Protein-Coupled Receptor Assay for human Dopamine Receptor D2 (DRD2) (AID 2283266). The procedure, abridged:
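Test compound (25 uM, duplicate in the primary screen; concentration series at follow-up) competed with radioligand for human DRD2 in CHO-derived membrane protein. Filter-based scintillation counting was done 1.5 hours after dosing, with loss of signal analysed against DMSO.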

For test [13], the target named is Muscarinic acetylcholine receptor M1 (Homo sapiens) (UniProt P11229). Briefly: NVS_GPCR_hM1: NovaScreen (NVS) G Protein-Coupled Receptor Assay for human Muscarinic, M1 Receptor (AID 2283270). In a few lines:
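Actives from a duplicate 25 uM single-point screen were retested in concentration series. Binding measured as displacement of a radioligand from CHO-derived receptor preparation, 1 h incubation, filtration and scintillation counting, analysed as signal loss against DMSO.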

Test [14] deals with guinea pig Opioid, Kappa 1 Receptor (OpiateK), OPRK1 (gene 100135587) (UniProt P41144). The test can be described thus: NVS_GPCR_gOpiateK: NovaScreen (NVS) G Protein-Coupled Receptor Assay for guinea pig Opioid, Kappa 1 Receptor (OpiateK) (AID 2283252).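 Further: radioligand displacement from kappa opioid receptor in guinea pig cerebellar membranes; active means reduced radioligand binding relative to DMSO.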 In a few lines:
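Cell-free tissue prep: guinea pig cerebellar membranes, radioligand displacement, 2 h incubation. Readout: filtration plus scintillation counting. Primary single-point 25 uM duplicate; actives retested in concentration series; DMSO negative control.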

Test [15] addresses human Endothelin Receptor Type A (ETA), EDNRA (gene 1909) (UniProt P25101). The test can be described thus: NVS_GPCR_hETA: NovaScreen (NVS) G Protein-Coupled Receptor Assay for human Endothelin Receptor Type A (ETA) (AID 2283265). The procedure, abridged: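 Binding of radioligand to membrane protein extracted from SH-SY5Y cells was read by filtration and scintillation after 3 h. Compounds were screened at 25 uM in duplicate, with hits followed up in singleton concentration series to 50 uM.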

The target in test [16] is human Histamine 1 Receptor (H1), HRH1 (gene 3269) (UniProt P35367). The test can be described thus: NVS_GPCR_hH1: NovaScreen (NVS) G Protein-Coupled Receptor Assay for human Histamine 1 Receptor (H1) (AID 2283268). In a few lines:
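Filter-based scintillation detection of radioligand binding to human H1, 1 h incubation; chemicals screened in duplicate at 25 uM, then concentration-response; signal loss relative to DMSO taken as activity.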

Sequence of human Serotonin, 5-Hydroxytryptamine Receptor 5A (5HT5A), HTR5A (gene 3361) (P47898 whole entry, looked up): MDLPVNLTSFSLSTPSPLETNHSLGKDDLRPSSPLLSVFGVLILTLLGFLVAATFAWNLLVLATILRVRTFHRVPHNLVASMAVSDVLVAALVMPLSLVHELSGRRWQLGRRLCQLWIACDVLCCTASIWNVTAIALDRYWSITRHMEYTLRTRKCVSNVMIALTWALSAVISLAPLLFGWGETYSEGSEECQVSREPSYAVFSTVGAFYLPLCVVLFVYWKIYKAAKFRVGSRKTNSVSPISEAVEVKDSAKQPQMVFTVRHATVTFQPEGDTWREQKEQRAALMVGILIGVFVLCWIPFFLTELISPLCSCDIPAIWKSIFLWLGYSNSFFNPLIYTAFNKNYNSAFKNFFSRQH
Sequence of human Adenosine A1 Receptor (AdoRA1), ADORA1 (gene 134) (P30542 whole entry, looked up): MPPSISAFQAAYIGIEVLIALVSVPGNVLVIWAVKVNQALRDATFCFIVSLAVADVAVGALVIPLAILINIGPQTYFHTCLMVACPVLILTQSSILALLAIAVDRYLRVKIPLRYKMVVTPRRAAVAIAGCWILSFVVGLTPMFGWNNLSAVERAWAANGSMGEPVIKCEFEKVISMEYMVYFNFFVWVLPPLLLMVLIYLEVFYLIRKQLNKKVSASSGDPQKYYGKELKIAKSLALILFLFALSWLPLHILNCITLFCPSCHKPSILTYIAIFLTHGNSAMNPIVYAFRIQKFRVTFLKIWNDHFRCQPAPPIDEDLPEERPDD
Sequence of human Serotonin, 5-Hydroxytryptamine Receptor 7 (5HT7), HTR7 (gene 3363) (P34969 whole entry, looked up): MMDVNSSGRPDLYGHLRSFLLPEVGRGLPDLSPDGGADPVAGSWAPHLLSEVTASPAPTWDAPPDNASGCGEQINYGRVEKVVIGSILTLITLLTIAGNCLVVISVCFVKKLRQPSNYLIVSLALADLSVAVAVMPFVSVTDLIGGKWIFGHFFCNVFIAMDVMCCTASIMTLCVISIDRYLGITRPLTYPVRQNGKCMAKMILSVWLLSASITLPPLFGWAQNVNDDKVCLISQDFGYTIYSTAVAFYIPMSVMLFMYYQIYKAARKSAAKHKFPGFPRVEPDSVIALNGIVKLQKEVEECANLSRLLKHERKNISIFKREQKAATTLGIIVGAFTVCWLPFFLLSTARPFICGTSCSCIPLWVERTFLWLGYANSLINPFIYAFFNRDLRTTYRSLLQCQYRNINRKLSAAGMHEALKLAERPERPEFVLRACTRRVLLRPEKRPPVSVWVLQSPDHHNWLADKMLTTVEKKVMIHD
Sequence of human Adrenergic, Alpha 2c Receptor (Adra2C), ADRA2C (gene 152) (P18825 whole entry, looked up): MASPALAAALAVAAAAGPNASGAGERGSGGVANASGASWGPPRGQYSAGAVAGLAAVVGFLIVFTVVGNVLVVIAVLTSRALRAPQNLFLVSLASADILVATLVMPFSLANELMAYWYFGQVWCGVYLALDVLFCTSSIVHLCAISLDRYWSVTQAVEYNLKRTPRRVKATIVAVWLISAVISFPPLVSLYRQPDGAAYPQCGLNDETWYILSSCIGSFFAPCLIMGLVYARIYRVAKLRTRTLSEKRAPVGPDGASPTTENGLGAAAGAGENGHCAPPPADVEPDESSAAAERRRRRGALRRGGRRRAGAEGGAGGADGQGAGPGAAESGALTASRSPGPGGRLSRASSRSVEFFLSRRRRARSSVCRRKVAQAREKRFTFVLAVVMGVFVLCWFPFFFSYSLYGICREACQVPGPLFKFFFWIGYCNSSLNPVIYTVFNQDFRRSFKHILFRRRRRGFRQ
Sequence of human Adrenergic, Beta 1 Receptor (Adrb1), ADRB1 (gene 153) (P08588 whole entry, looked up): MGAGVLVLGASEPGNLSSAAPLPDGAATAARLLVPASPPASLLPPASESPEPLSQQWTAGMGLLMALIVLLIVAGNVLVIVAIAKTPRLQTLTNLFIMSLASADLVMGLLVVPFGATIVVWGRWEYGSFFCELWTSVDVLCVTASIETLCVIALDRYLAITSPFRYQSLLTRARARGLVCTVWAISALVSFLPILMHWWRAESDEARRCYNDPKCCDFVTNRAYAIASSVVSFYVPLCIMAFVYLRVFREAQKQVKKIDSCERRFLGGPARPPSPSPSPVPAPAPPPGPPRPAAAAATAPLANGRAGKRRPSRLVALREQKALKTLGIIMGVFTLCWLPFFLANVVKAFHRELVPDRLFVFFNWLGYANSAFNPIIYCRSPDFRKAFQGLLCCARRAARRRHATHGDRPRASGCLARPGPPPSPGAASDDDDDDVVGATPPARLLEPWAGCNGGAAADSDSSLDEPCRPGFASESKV
Sequence of D(1A) dopamine receptor (Homo sapiens) (P21728 whole entry, looked up): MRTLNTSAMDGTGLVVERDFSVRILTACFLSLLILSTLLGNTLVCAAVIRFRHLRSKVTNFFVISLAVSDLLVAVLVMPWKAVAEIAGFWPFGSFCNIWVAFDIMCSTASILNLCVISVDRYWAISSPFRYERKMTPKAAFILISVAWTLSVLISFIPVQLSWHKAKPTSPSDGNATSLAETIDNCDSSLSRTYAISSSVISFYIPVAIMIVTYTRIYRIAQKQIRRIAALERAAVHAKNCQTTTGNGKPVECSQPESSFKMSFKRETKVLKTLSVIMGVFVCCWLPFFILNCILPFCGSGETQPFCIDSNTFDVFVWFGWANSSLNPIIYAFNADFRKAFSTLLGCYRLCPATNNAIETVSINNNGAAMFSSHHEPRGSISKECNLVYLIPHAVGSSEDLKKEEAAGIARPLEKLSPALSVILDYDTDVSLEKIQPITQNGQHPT
Sequence of Type-1 angiotensin II receptor (Homo sapiens) (P30556 whole entry, looked up): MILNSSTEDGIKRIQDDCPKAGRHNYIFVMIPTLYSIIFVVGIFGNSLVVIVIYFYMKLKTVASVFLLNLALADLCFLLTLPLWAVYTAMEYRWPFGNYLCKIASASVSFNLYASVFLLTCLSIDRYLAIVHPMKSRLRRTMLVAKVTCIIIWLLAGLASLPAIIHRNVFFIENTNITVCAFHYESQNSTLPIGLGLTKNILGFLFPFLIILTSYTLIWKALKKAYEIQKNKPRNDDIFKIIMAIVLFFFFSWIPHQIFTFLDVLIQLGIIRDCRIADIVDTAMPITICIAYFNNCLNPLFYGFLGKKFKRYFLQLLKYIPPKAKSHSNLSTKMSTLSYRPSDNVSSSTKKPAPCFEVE
Sequence of human Adrenergic, Alpha 2A Receptor (Adra2A), ADRA2A (gene 150) (P08913 whole entry, looked up): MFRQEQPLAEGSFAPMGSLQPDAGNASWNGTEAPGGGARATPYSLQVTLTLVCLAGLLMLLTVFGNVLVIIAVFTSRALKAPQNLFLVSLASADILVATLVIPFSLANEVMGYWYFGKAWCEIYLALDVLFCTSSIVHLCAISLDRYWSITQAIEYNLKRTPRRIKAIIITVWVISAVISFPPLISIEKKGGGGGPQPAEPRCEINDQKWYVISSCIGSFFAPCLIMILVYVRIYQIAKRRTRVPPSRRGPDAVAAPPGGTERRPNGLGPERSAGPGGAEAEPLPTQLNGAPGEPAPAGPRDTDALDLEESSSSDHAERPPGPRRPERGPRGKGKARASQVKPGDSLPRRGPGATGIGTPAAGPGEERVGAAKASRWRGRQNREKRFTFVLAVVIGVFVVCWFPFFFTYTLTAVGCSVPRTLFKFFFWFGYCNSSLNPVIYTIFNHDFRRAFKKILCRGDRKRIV
Sequence of human Adenosine A2a Receptor (AdoRA2a), ADORA2A (gene 135) (P29274 whole entry, looked up): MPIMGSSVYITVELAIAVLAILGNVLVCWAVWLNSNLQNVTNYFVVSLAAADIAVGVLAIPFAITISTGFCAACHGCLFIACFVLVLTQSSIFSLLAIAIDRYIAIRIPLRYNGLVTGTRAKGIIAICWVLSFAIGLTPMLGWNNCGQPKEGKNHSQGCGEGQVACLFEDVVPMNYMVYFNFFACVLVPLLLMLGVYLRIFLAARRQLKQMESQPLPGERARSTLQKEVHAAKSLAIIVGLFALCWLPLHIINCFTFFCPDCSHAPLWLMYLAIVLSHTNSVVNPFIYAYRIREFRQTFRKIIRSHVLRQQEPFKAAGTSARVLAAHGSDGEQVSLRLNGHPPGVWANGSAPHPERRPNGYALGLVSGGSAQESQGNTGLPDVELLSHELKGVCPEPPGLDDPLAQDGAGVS
Sequence of human Histamine 1 Receptor (H1), HRH1 (gene 3269) (P35367 whole entry, looked up): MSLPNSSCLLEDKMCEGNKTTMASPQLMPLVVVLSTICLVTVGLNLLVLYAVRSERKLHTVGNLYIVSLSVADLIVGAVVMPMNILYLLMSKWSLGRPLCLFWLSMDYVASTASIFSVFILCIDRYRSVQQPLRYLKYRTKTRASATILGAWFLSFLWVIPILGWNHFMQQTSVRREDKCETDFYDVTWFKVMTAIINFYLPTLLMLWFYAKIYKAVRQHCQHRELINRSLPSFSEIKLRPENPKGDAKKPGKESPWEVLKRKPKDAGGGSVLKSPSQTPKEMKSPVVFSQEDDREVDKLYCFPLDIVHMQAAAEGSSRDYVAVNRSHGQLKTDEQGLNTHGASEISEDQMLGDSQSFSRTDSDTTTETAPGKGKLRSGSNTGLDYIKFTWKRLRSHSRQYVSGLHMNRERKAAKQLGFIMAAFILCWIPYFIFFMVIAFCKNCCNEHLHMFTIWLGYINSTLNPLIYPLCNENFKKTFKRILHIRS
Sequence of guinea pig Opioid, Kappa 1 Receptor (OpiateK), OPRK1 (gene 100135587) (P41144 whole entry, looked up): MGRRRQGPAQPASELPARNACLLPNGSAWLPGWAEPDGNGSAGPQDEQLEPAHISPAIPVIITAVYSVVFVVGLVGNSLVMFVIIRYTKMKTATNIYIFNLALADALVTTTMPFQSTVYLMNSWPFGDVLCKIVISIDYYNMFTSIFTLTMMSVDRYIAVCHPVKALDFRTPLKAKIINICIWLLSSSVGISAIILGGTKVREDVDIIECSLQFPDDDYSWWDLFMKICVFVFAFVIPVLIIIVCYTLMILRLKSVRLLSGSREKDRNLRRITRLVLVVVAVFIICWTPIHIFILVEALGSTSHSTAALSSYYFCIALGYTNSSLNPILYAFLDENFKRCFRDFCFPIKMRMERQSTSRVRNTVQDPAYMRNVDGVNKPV

As usually defined, the AC50 is the midpoint of the concentration-response curve, whichever way the signal moves. Regarding `C=CCC1=C(C)[C@@H](OC(=O)[C@@H]2[C@@H](C=C(C)C)C2(C)C)CC1=O`, in [1], the AC50 was 25 µM (active).
In the case of `CCCN(CCC)c1c([N+](=O)[O-])cc(S(N)(=O)=O)cc1[N+](=O)[O-]`, the result in test [2] and in test [4] was inactive. In addition, the AC50 in [3] was 6.48 µM (active).
Take `N#CC(CCc1ccc(Cl)cc1)(Cn1cncn1)c1ccccc1` (centres undefined): the outcome in test [5] was inactive.
Regarding `O=C(Nc1ccccc1)Nc1ccnc(Cl)c1`, the AC50 is 7.13 µM (active) in [2]; 14.1 µM (active) in test [6]; 11.6 µM (active) in test [5]; 11.2 µM (active) in [7]; 14.5 µM (active) in test [1]. Also, the compound was classed as inactive in test [8].
In the case of `C#CCOS(=O)OC1CCCCC1Oc1ccc(C(C)(C)C)cc1` (centres undefined), the half-maximal activity concentration (AC50) in test [2] was 35 µM (active); in [6], 25 µM (active); in [1] it was 25 µM (active). The call in [9] and in [10] was inactive.
As for `COc1ccc(C(c2ccc(OC)cc2)C(Cl)(Cl)Cl)cc1`, the outcome in [2], in test [9], in test [7], in test [11], in test [12] and in [1] was inactive. The call in [13] was inactive. For the same compound, the AC50 in [3] is 6.77 µM (active).
On to `CCCC1COC(Cn2cncn2)(c2ccc(Cl)cc2Cl)O1` (centres undefined), for which, in [14], the AC50 was 16.6 µM (active).
As to `CCOc1cc(Oc2ccc(C(F)(F)F)cc2Cl)ccc1[N+](=O)[O-]`, the outcome in test [2] was inactive.
Turning to `C=CCC1=C(C)C(OC(=O)C2C(C=C(C)C)C2(C)C)CC1=O` (centres undefined), the compound was classed as inactive in test [9], in [7], in test [10] and in test [15]. In addition, the concentration at half-maximal activity (AC50) in [1] was 41.6 µM (active) and 29.3 µM (active).
`COC(=O)N(OC)c1ccccc1COc1ccn(-c2ccc(Cl)cc2)n1`: the half-maximal activity concentration (AC50) in test [3] was 5.54 µM (active); in [6], 0.944 µM (active).
Consider `CCON=C(CC)C1=C(O)CC(c2c(C)cc(C)cc2C)CC1=O` (centres undefined), for which, in [2], the outcome was inactive. Further, the half-maximal activity concentration (AC50) in [5] is 4.3 µM (active).
In the case of `CS/C(C)=N/OC(=O)N(C)SN(C)C(=O)O/N=C(\C)SC`, the AC50 in test [14] is 25 µM (active).
As for `CC(C)Oc1cc(-n2nc(C(C)(C)C)oc2=O)c(Cl)cc1Cl`, in test [16], the result was inactive.
With `CCNc1nc(Cl)nc(NC(C)C)n1`, the outcome in test [2], in [4], in test [10] and in [16] was inactive. Moreover, the AC50 in test [3] was 5.9 µM (active); in [4], 4.96 µM (active) and 6.26 µM (active).
Regarding `Cc1cc(Cl)ccc1OCC(=O)O`, the call in [2] was inactive.
